Assay results taken from PubChem BioAssay (NCATS).
Where “and” joins values, the source holds several entries; their conditions need not be identical. Identical values can stand only once. Results filed as inconclusive are left out. Where a call stands in place of a potency, no number is given. More than one record can exist for a structure, and the calls need not agree. Unmarked numbers belong to inactive results. Calls of active or inactive are those of the source. Calls come from the whole dose curve; as a rule, active = well fitted inhibition curve with a large enough effect; inconclusive = small, poorly fitted or top-dose-only effect; inactive = flat fitted curve, though single readings scatter.

Tests used:
CRL-7250 = normal cell line; experiment: Cytotoxic Profiling of Annotated Libraries Using Quantitative High-Throughput Screening (AID 1296008); conditions: Five cell lines viability, CellTiter-Glo ATP luminescence, 48-72 h; max response: hits give low values; note: potency is the fitted concentration of half-maximal effect
In short: (§1)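 Compounds were pin-transferred onto cells and incubated 48 or 72 hr at 37 degree Celsius, 95% humidity. CellTiter-Glo was added, plates sat 10 min at room temperature, then ATP-coupled luminescence was imaged as the viability read-out.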

HEK293 = experiment: as above; conditions: Five cell lines viability, CellTiter-Glo ATP luminescence, 48-72 h; max response: hits give low values
In short: as §1

HaCat = experiment: as above; conditions: Five cell lines viability, CellTiter-Glo ATP luminescence, 48-72 h; max response: hits give low values
In short: as §1

FAB9 = experiment: qHTS profiling for inhibitors of Plasmodium falciparum proliferation (AID 504749); conditions: P. falciparum in erythrocytes, SYBR Green DNA, 72 h; series mostly up to 28.7 µM
In short: (§2)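 Quantitative HTS: compounds pinned into medium, infected erythrocytes added (0.3% parasitemia, 2.5% hematocrit), 72 h culture at 37 C under 5% CO2. Saponin/Triton lysis with SYBR Green I, overnight RT, then fluorescence read.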

GB4 = experiment: as above; conditions: P. falciparum in erythrocytes, SYBR Green DNA, 72 h; series mostly up to 28.7 µM
In short: as §2

HB3 = experiment: as above; conditions: P. falciparum in erythrocytes, SYBR Green DNA, 72 h; series mostly up to 28.7 µM
In short: as §2

ICS = experiment: as above; conditions: P. falciparum in erythrocytes, SYBR Green DNA, 72 h; series mostly up to 28.7 µM
In short: as §2

JCK = experiment: as above; conditions: P. falciparum in erythrocytes, SYBR Green DNA, 72 h; series mostly up to 28.7 µM
In short: as §2

N140 = experiment: as above; conditions: P. falciparum in erythrocytes, SYBR Green DNA, 72 h; series mostly up to 28.7 µM
In short: as §2

P93_24 = experiment: as above; conditions: P. falciparum in erythrocytes, SYBR Green DNA, 72 h; series mostly up to 28.7 µM
In short: as §2

P94_40 = experiment: as above; conditions: P. falciparum in erythrocytes, SYBR Green DNA, 72 h; series mostly up to 28.7 µM
In short: as §2

PAD = experiment: as above; conditions: P. falciparum in erythrocytes, SYBR Green DNA, 72 h; series mostly up to 28.7 µM
In short: as §2

PC15 = experiment: as above; conditions: P. falciparum in erythrocytes, SYBR Green DNA, 72 h; series mostly up to 28.7 µM
In short: as §2

PC26 = experiment: as above; conditions: P. falciparum in erythrocytes, SYBR Green DNA, 72 h; series mostly up to 28.7 µM
In short: as §2

PC49 = experiment: as above; conditions: P. falciparum in erythrocytes, SYBR Green DNA, 72 h; series mostly up to 28.7 µM
In short: as §2

SC27B = experiment: as above; conditions: P. falciparum in erythrocytes, SYBR Green DNA, 72 h; series mostly up to 28.7 µM
In short: as §2

TAB109 = experiment: as above; conditions: P. falciparum in erythrocytes, SYBR Green DNA, 72 h; series mostly up to 28.7 µM
In short: as §2

TAB113 = experiment: as above; conditions: P. falciparum in erythrocytes, SYBR Green DNA, 72 h; series mostly up to 28.7 µM
In short: as §2

TAB165 = experiment: as above; conditions: P. falciparum in erythrocytes, SYBR Green DNA, 72 h; series mostly up to 28.7 µM
In short: as §2

W2 = experiment: as above; conditions: P. falciparum in erythrocytes, SYBR Green DNA, 72 h; series mostly up to 28.7 µM
In short: as §2
Note: nearly all actives have a fitted effect of over 60% in size.

COc1nc(C)cnc1NS(=O)(=O)c1cccnc1-c1ccc(-c2nnco2)cc1
max response (CRL-7250): 1.92% and 1.59% | outcome (HEK293): inactive | max response (HaCat): 3.49% | outcome (HaCat): inactive

Clc1ccc(C2(c3ccc(-c4cn[nH]c4)cc3)CCNCC2)cc1
Potency (CRL-7250): 3.72 µM (active) and 7.31 µM (active) | Potency (HEK293): 5.26 µM (active) and 10.3 µM (active) | Potency (HaCat): 13 µM (active) | outcome (HaCat): inactive

CS(=O)(=O)c1ccc(C2=C(c3ccccc3)C(=O)OC2)cc1
outcome (FAB9): inactive | Potency (GB4): inactive | Potency (HB3): inactive | Potency (ICS): inactive | outcome (JCK): inactive | Potency (N140): inactive | Potency (P93_24): inactive | Potency (P94_40): inactive | Potency (PAD): inactive | outcome (PC15): inactive | Potency (PC26): inactive | outcome (PC49): inactive | Potency (SC27B): inactive | Potency (TAB109): inactive | Potency (TAB113): inactive | Potency (TAB165): inactive | Potency (W2): inactive | max response (CRL-7250): 3.58% and 2.56% | outcome (HEK293): inactive | max response (HaCat): -5.92% | outcome (HaCat): inactive

CCOC(=O)N1CCN([N+]([O-])=NOc2cc(ON=[N+]([O-])N3CCN(C(=O)OCC)CC3)c([N+](=O)[O-])cc2[N+](=O)[O-])CC1
outcome (CRL-7250): inactive | outcome (HaCat): inactive

C#C[C@]1(O)CC[C@H]2[C@H]3CCc4cc(OC)ccc4[C@H]3CC[C@@]21C
max response (CRL-7250): -5.04% | max response (HaCat): 0.906%

OC[C@H]1O[C@@H](Oc2ccc(O)cc2)[C@H](O)[C@@H](O)[C@H]1O
max response (CRL-7250): -2.9% | outcome (HaCat): inactive

C=C1c2cccc(O)c2C(O)=C2C(=O)[C@@]3(O)C(O)=C(C(N)=O)C(=O)[C@@H](N(C)C)[C@@H]3[C@@H](O)[C@H]12
outcome (FAB9): inactive | Potency (GB4): inactive | outcome (JCK): inactive | Potency (N140): inactive | Potency (P94_40): inactive | Potency (PAD): inactive | outcome (PC15): inactive | Potency (PC26): inactive | outcome (PC49): inactive | Potency (SC27B): inactive | Potency (TAB109): inactive | Potency (TAB113): inactive | max response (CRL-7250): -8.75% | max response (HEK293): 0.32% | outcome (HaCat): inactive

Oc1ccc(C=Cc2cc(O)cc(O)c2)cc1
max response (CRL-7250): -12.2% | max response (HaCat): -24.3%

CN1c2ccccc2C(=O)N2CCc3c([nH]c4ccccc34)C21 (stereo not drawn)
max response (CRL-7250): 4.95% | max response (HaCat): -3.12%

CCCCC(C)(C)[C@H](O)C=C[C@H]1[C@H](O)CC(=O)[C@H]1CC=CCCCC(=O)O
max response (CRL-7250): -10.4% | outcome (HaCat): inactive

N#CC(c1ccnc(NCCc2cccnc2)n1)c1nc2ccccc2s1 (stereo not drawn)
max response (CRL-7250): -3.29% | outcome (HaCat): inactive

Cc1c(-c2cccc3c(CCCOc4cccc5ccccc45)c(C(=O)O)n(Cc4cccnc4)c23)c(COc2ccc(N3CCN([S+](=O)([O-])N(C)C)CC3)cc2)nn1C
max response (CRL-7250): -2.89% | max response (HaCat): -5.9%

C[C@@H](NC(=O)c1ncnc(N)c1Cl)c1ncc(C(=O)Nc2cc(C(F)(F)F)c(Cl)cn2)s1
max response (CRL-7250): -9.83% | outcome (HaCat): inactive

CCC(=O)NCC[C@@H]1CCc2ccc3c(c21)CCO3
max response (CRL-7250): -4.42% | outcome (HaCat): inactive

CN(C)CCOc1ccc(-c2nc(-c3ccc4c(c3)CCC4=NO)c(-c3ccncc3)[nH]2)cc1
outcome (CRL-7250): inactive | outcome (HaCat): inactive

Cc1c(C(=O)Nc2ccc(N3C[C@@H](C)O[C@@H](C)C3)nc2)cccc1-c1ccc(OC(F)(F)F)cc1
max response (CRL-7250): -6.66% | Potency (HaCat): 9.35 µM (active)

O=C(Nc1cccc(C(F)(F)F)c1)Nc1cc(S(=O)(=O)NC2CC2)ccc1-c1ccsc1
max response (CRL-7250): -35.6% | max response (HaCat): -22.2%

O=C1Nc2ccc(I)cc2C1=Cc1cc(Br)c(O)c(Br)c1
outcome (CRL-7250): inactive | max response (HaCat): 4.95%

C[C@@H]1CCO[C@H]2Cn3cc(C(=O)NCc4ccc(F)cc4F)c(=O)c(O)c3C(=O)N12
outcome (CRL-7250): inactive | outcome (HaCat): inactive

CC(=O)O[C@]1(C(C)=O)CC[C@H]2[C@@H]3C=C(Cl)C4=CC(=O)[C@@H]5C[C@H]5[C@]4(C)[C@@H]3CC[C@@]21C
outcome (CRL-7250): inactive | max response (HaCat): -0.438%

CCCCC(C=O)NC(=O)C(CC(C)C)NC(=O)OCc1ccccc1 (stereo not drawn)
max response (CRL-7250): -8.38% | outcome (HaCat): inactive

COc1cc(CNC(=O)CCCCC=CC(C)C)ccc1O
max response (CRL-7250): -19.8% | max response (HaCat): 3.92%

CCC[C@H](N[C@@H](C)C(=O)N1[C@@H]2CCCC[C@H]2C[C@H]1C(=O)O)C(=O)OCC
max response (CRL-7250): 2.7% | outcome (HaCat): inactive

CCNC(=O)CCCC=CC[C@@H]1[C@H](C=CC(O)CCc2ccccc2)[C@@H](O)C[C@@H]1O (stereo partly drawn)
max response (CRL-7250): -10.2% | max response (HaCat): 4.63%

CC=C1C2C=C(C)CC1(N)c1ccc(=O)[nH]c1C2 (stereo not drawn)
max response (CRL-7250): 3.51% | outcome (HaCat): inactive

CO[C@@H]1C(N(C)C(=O)c2ccccc2)C[C@H]2O[C@]1(C)n1c3ccccc3c3c4c(c5c6ccccc6n2c5c31)C(=O)NC4=O (stereo partly drawn)
Potency (CRL-7250): 6.62 µM (active) | Potency (HaCat): 9.35 µM (active)

O=C(O)C1=NC(C(=O)O)CC(C=CN2c3cc(O)c(OC4OC(CO)C(O)C(O)C4O)cc3CC2C(=O)O)=C1 (stereo not drawn)
outcome (CRL-7250): inactive | outcome (HaCat): inactive

COc1ccc(-c2ccc3ncc4c(c3c2)n(-c2ccc(N3CCNCC3)c(C(F)(F)F)c2)c(=O)n4C)cn1
max response (CRL-7250): -103% | Potency (HaCat): 3.7 nM (active) and 58 nM (active)

CCN1CCC(n2cc(CNc3cc(Cl)c4ncc(C#N)c(Nc5ccc(F)c(Cl)c5)c4c3)nn2)CC1
max response (CRL-7250): -1.92% and -4.77% | max response (HaCat): -29.2% and -4.6%

Cc1cc(C(C)Nc2ccccc2)c2nc(N3CCOCC3)cc(=O)n2c1 (stereo not drawn)
max response (CRL-7250): -10.1% | max response (HaCat): -24%

O=C(O)CCC=CCC[C@@H]1[C@H](N2CCCCC2)[C@@H](O)C[C@@H]1OCc1ccc(-c2ccccc2)cc1
outcome (CRL-7250): inactive | outcome (HaCat): inactive

NCc1c[nH]c(=S)n1[C@H]1CCc2c(F)cc(F)cc2C1
Potency (CRL-7250): 16.6 µM (active) | outcome (HaCat): inactive

CCOC(=O)c1c(CSc2ccccc2)n(C)c2cc(Br)c(O)c(CN(C)C)c12
outcome (CRL-7250): inactive | outcome (HaCat): inactive

C=C[C@@H]1CN2CCC1C[C@@H]2C(O)c1ccnc2ccc(OC)cc12 (stereo partly drawn)
outcome (CRL-7250): inactive | outcome (HaCat): inactive

C=CC(=O)Nc1cccc(Sc2nc(Nc3ccc(N4CCN(C)CC4)cc3)ncc2Cl)c1
Potency (CRL-7250): 33.2 µM (active) | Potency (HaCat): 5.8 µM (active)

CO[C@H]1/C=C\O[C@@]2(C)Oc3c(C)c(O)c4c(O)c(c5c(nc6cc(C)ccn65)c4c3C2=O)NC(=O)C(C)=CC=C[C@H](C)[C@H](O)[C@@H](C)[C@@H](O)[C@@H](C)[C@H](OC(C)=O)[C@H]1C
max response (CRL-7250): 3.34% | max response (HaCat): -2.46%
